In PubChem BioAssay AID1159580 (chemical genetic matrix, 2015):
Several values for one entry are separate records, joined by “and”; a condition that tells them apart may be missing. Identical values can stand only once. The whole screen tested about 5,500 compounds, of which about 2,000 (36%) were called active. Roughly 18% stayed inconclusive and do not appear here. No stated cut-off is given here; in the data, active means normalized growth mostly below about 0.91 (no sharp cut-off); inconclusive means no clear call, values can overlap the other calls; inactive means mostly above about 0.92. This is one part of the list.

Assay: chemical genetic growth profiling, strain panel (AID 1159580);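 further: tested at 20 µM; growth read once vehicle control cultures reached saturation at 30 °C; 1 = growth at the plate median or of vehicle wells; lower values mean less growth of the strain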
Conditions: growth OD

Measured: normalized growth

C=C1CCC(C2CC(=O)OC2=O)C(=O)CCC2C1CC2(C)C (centres undefined)
inactive: S. cerevisiae deletion strains, locus YAL021C, strain ccr4, active compounds read low 0.991 | S. cerevisiae deletion strains, locus YAL026C, strain drs2, active compounds read low 1 | S. cerevisiae deletion strains, locus YAL030W, strain snc1, active compounds read low 1.01 | S. cerevisiae deletion strains, locus YBL061C, strain skt5, active compounds read low 1 | S. cerevisiae deletion strains, locus YBR009C, strain hhf1, active compounds read low 1 | S. cerevisiae deletion strains, locus YBR021W, strain FUR4, active compounds read low 1 | S. cerevisiae deletion strains, locus YBR023C, strain chs3, active compounds read low 1 | S. cerevisiae deletion strains, locus YBR171W, strain sec66, active compounds read low 1 | S. cerevisiae deletion strains, locus YBR229C, strain ROT2, active compounds read low 1.01 | S. cerevisiae deletion strains, locus YBR231C, strain swc5, active compounds read low 1 | S. cerevisiae deletion strains, locus YBR279W, strain paf1, active compounds read low 1.01 | S. cerevisiae deletion strains, locus YCL011C, strain gbp2, active compounds read low 1 | S. cerevisiae deletion strains, locus YCL016C, strain dcc1, active compounds read low 0.993 | S. cerevisiae deletion strains, locus YCL029C, strain bik1, active compounds read low 1.02 | S. cerevisiae deletion strains, locus YCL069W, strain vba3, active compounds read low 1.02 | S. cerevisiae deletion strains, locus YCR088W, strain abp1, active compounds read low 1.01 | S. cerevisiae deletion strains, locus YDL005C, strain med2, active compounds read low 1.01 | S. cerevisiae deletion strains, locus YDL035C, strain GPR1, active compounds read low 0.995 | S. cerevisiae deletion strains, locus YDL040C, strain nat1, active compounds read low 1.01 | S. cerevisiae deletion strains, locus YDL074C, strain BRE1, active compounds read low 1.03 | S. cerevisiae deletion strains, locus YDL101C, strain DUN1, active compounds read low 1.02 | S. cerevisiae deletion strains, locus YDL134C, strain PPH21, active compounds read low 1.04 | S. cerevisiae deletion strains, locus YDL185W, strain tfp1, active compounds read low 1.02 | S. cerevisiae deletion strains, locus YDL192W, strain arf1, active compounds read low 1.01 | S. cerevisiae deletion strains, locus YDR001C, strain nth1, active compounds read low 1 | S. cerevisiae deletion strains, locus YDR069C, strain doa4, active compounds read low 0.988 | S. cerevisiae deletion strains, locus YDR101C, strain arx1, active compounds read low 0.972 | S. cerevisiae deletion strains, locus YDR137W, strain rgp1, active compounds read low 1.01 | S. cerevisiae deletion strains, locus YDR159W, strain sac3, active compounds read low 0.97 | S. cerevisiae deletion strains, locus YDR162C, strain NBP2, active compounds read low 1 | S. cerevisiae deletion strains, locus YDR195W, strain ref2 0.986 | S. cerevisiae deletion strains, locus YDR297W, strain sur2, active compounds read low 1 | S. cerevisiae deletion strains, locus YDR318W, strain mcm21, active compounds read low 1 | S. cerevisiae deletion strains, locus YDR334W, strain swr1, active compounds read low 1 | S. cerevisiae deletion strains, locus YDR335W, strain msn5, active compounds read low 1.02 | S. cerevisiae deletion strains, locus YDR388W, active compounds read low 1 | S. cerevisiae deletion strains, locus YDR392W, strain spt3, active compounds read low 0.876 | S. cerevisiae deletion strains, locus YDR502C, strain sam2, active compounds read low 1.03 | S. cerevisiae deletion strains, locus YEL003W, strain gim4, active compounds read low 1.01 | S. cerevisiae deletion strains, locus YEL037C, strain rad23, active compounds read low 1.01 | S. cerevisiae deletion strains, locus YEL061C, strain CIN8 (second series), active compounds read low 1.01 | S. cerevisiae deletion strains, locus YER015W, strain faa2, active compounds read low 1.02 | S. cerevisiae deletion strains, locus YER016W, strain bim1, active compounds read low 1 | S. cerevisiae deletion strains, locus YER110C, active compounds read low 1.01 | S. cerevisiae deletion strains, locus YER111C, strain swi4, active compounds read low 1.01 | S. cerevisiae deletion strains, locus YER155C, strain BEM2 (second series), active compounds read low 0.983 | S. cerevisiae deletion strains, locus YER155C, strain BEM2, active compounds read low 1.01 | S. cerevisiae deletion strains, locus YER167W, strain BCK2, active compounds read low 1 | S. cerevisiae deletion strains, locus YFR010W, strain ubp6, active compounds read low 1.01 | S. cerevisiae deletion strains, locus YGL078C, strain dbp3, active compounds read low 1.03 | S. cerevisiae deletion strains, locus YGL086W, strain mad1, active compounds read low 1.01 | S. cerevisiae deletion strains, locus YGL167C, strain pmr1, active compounds read low 1.01 | S. cerevisiae deletion strains, locus YGL173C, strain kem1, active compounds read low 1 | S. cerevisiae deletion strains, locus YGL227W, strain vid30, active compounds read low 1.01 | S. cerevisiae deletion strains, locus YGL240W, strain doc1, active compounds read low 0.987 | S. cerevisiae deletion strains, locus YGL248W, strain PDE1, active compounds read low 1.04 | S. cerevisiae deletion strains, locus YGL253W, strain hxk2, active compounds read low 1.03 | S. cerevisiae deletion strains, locus YGR078C, strain PAC10, active compounds read low 1.04 | S. cerevisiae deletion strains, locus YGR135W, strain pre9, active compounds read low 1.05 | S. cerevisiae deletion strains, locus YGR252W, strain gcn5, active compounds read low 1.09 | S. cerevisiae deletion strains, locus YHR013C, strain ard1, active compounds read low 1.01 | S. cerevisiae deletion strains, locus YHR027C, strain rpn1, active compounds read low 1 | S. cerevisiae deletion strains, locus YHR030C, strain SLT2, active compounds read low 0.975 | S. cerevisiae deletion strains, locus YHR079C, strain IRE1 (second series), active compounds read low 1.01 | S. cerevisiae deletion strains, locus YHR079C, strain IRE1, active compounds read low 0.974 | S. cerevisiae deletion strains, locus YHR094C, strain hxt1, active compounds read low 0.995 | S. cerevisiae deletion strains, locus YHR129C, strain ARP1, active compounds read low 1.02 | S. cerevisiae deletion strains, locus YHR142W, strain chs7, active compounds read low 1.04 | S. cerevisiae deletion strains, locus YHR200W, strain rpn10, active compounds read low 1.03 | S. cerevisiae deletion strains, locus YIL066C, strain RNR3, active compounds read low 1.01 | S. cerevisiae deletion strains, locus YIL073C, strain SPO22, active compounds read low 1.02 | S. cerevisiae deletion strains, locus YIL125W, strain kgd1, active compounds read low 0.98 | S. cerevisiae deletion strains, locus YIR030C, strain dcg1, active compounds read low 1.01 | S. cerevisiae deletion strains, locus YJL092W, strain hpr5, active compounds read low 1.02 | S. cerevisiae deletion strains, locus YJL095W, strain BCK1 (second series), active compounds read low 1 | S. cerevisiae deletion strains, locus YJL095W, strain BCK1, active compounds read low 1.06 and 0.979 | S. cerevisiae deletion strains, locus YJL115W, strain asf1, active compounds read low 0.999 | S. cerevisiae deletion strains, locus YJL129C, strain trk1, active compounds read low 0.989 | S. cerevisiae deletion strains, locus YJL134W, strain LCB3, active compounds read low 0.997 | S. cerevisiae deletion strains, locus YJL154C, strain vps35, active compounds read low 1.02 | S. cerevisiae deletion strains, locus YJL164C, strain tpk1, active compounds read low 1 | S. cerevisiae deletion strains, locus YJL166W, strain qcr8, active compounds read low 1 | S. cerevisiae deletion strains, locus YJL168C, strain set2, active compounds read low 1.02 | S. cerevisiae deletion strains, locus YJL187C, strain SWE1 (second series), active compounds read low 1.04 | S. cerevisiae deletion strains, locus YJR066W, strain TOR1, active compounds read low 0.929 | S. cerevisiae deletion strains, locus YJR075W, strain HOC1, active compounds read low 1.02 | S. cerevisiae deletion strains, locus YKL009W, strain mrt4, active compounds read low 1 | S. cerevisiae deletion strains, locus YKL068W, active compounds read low 1 | S. cerevisiae deletion strains, locus YKL085W, strain MDH1 (second series), active compounds read low 1 | S. cerevisiae deletion strains, locus YKL085W, strain MDH1, active compounds read low 1 | S. cerevisiae deletion strains, locus YKL160W, strain elf1, active compounds read low 1 | S. cerevisiae deletion strains, locus YKR001C, strain vps1, active compounds read low 1 | S. cerevisiae deletion strains, locus YKR026C, strain gcn3, active compounds read low 1.01 | S. cerevisiae deletion strains, locus YKR091W, strain srl3, active compounds read low 1 | S. cerevisiae deletion strains, locus YLL001W, strain dnm1, active compounds read low 1.01 | S. cerevisiae deletion strains, locus YLL026W, active compounds read low 1 | S. cerevisiae deletion strains, locus YLL041C, strain sdh2, active compounds read low 1.01 | S. cerevisiae deletion strains, locus YLR027C, strain aat2, active compounds read low 1.02 | S. cerevisiae deletion strains, locus YLR039C, strain RIC1, active compounds read low 1.04 | S. cerevisiae deletion strains, locus YLR058C, strain SHM2, active compounds read low 1 | S. cerevisiae deletion strains, locus YLR102C, strain apc9, active compounds read low 1.01 | S. cerevisiae deletion strains, locus YLR113W, strain HOG1, active compounds read low 0.946 | S. cerevisiae deletion strains, locus YLR221C, strain rsa3, active compounds read low 0.99 | S. cerevisiae deletion strains, locus YLR258W, strain gsy2, active compounds read low 1.03 | S. cerevisiae deletion strains, locus YLR262C, strain YPT6 (second series), active compounds read low 0.993 | S. cerevisiae deletion strains, locus YLR268W, strain sec22, active compounds read low 0.975 | S. cerevisiae deletion strains, locus YLR320W, strain mms22, active compounds read low 0.999 | S. cerevisiae deletion strains, locus YLR330W, strain CHS5, active compounds read low 1.01 | S. cerevisiae deletion strains, locus YLR342W, strain FKS1, active compounds read low 1 | S. cerevisiae deletion strains, locus YLR357W, strain rsc2, active compounds read low 1.03 | S. cerevisiae deletion strains, locus YLR370C, strain arc18, active compounds read low 1.01 | S. cerevisiae deletion strains, locus YLR371W, strain rom2, active compounds read low 0.997 | S. cerevisiae deletion strains, locus YLR384C, strain iki3, active compounds read low 1.01 | S. cerevisiae deletion strains, locus YLR418C, strain cdc73, active compounds read low 1.09 | S. cerevisiae deletion strains, locus YML016C, strain PPZ1, active compounds read low 1.01 | S. cerevisiae deletion strains, locus YML032C, strain rad52, active compounds read low 0.999 | S. cerevisiae deletion strains, locus YML120C, strain ndi1, active compounds read low 1 | S. cerevisiae deletion strains, locus YML124C, strain tub3, active compounds read low 1 | S. cerevisiae deletion strains, locus YMR058W, strain fet3, active compounds read low 1.02 | S. cerevisiae deletion strains, locus YMR078C, strain ctf18, active compounds read low 1 | S. cerevisiae deletion strains, locus YMR125W, strain sto1, active compounds read low 1 | S. cerevisiae deletion strains, locus YMR129W, active compounds read low 1.01 | S. cerevisiae deletion strains, locus YMR205C, strain PFK2, active compounds read low 0.98 | S. cerevisiae deletion strains, locus YMR223W, strain ubp8, active compounds read low 1.01 | S. cerevisiae deletion strains, locus YMR231W, strain pep5, active compounds read low 0.991 | S. cerevisiae deletion strains, locus YMR263W, strain SAP30, active compounds read low 1.01 | S. cerevisiae deletion strains, locus YMR307W, strain GAS1, active compounds read low 1.06 | S. cerevisiae deletion strains, locus YNL067W, strain RPL9B, active compounds read low 1.02 | S. cerevisiae deletion strains, locus YNL071W, strain lat1, active compounds read low 1.01 | S. cerevisiae deletion strains, locus YNL153C, strain GIM3, active compounds read low 1.03 | S. cerevisiae deletion strains, locus YNL183C, strain NPR1, active compounds read low 0.937 | S. cerevisiae deletion strains, locus YNL209W, strain ssb2, active compounds read low 1 | S. cerevisiae deletion strains, locus YNL233W, strain BNI4, active compounds read low 1.04 | S. cerevisiae deletion strains, locus YNL248C, strain rpa49, active compounds read low 0.928 | S. cerevisiae deletion strains, locus YNL250W, strain rad50, active compounds read low 1.03 | S. cerevisiae deletion strains, locus YNL271C, strain bni1, active compounds read low 1.01 | S. cerevisiae deletion strains, locus YNL298W, strain CLA4, active compounds read low 0.993 | S. cerevisiae deletion strains, locus YNL307C, strain MCK1, active compounds read low 1.01 | S. cerevisiae deletion strains, locus YNL322C, strain KRE1 (second series), active compounds read low 0.989 | S. cerevisiae deletion strains, locus YNR049C, strain mso1, active compounds read low 1.01 | S. cerevisiae deletion strains, locus YNR052C, strain pop2, active compounds read low 1.01 | S. cerevisiae deletion strains, locus YOL012C, strain htz1 0.988 | S. cerevisiae deletion strains, locus YOL147C, strain pex11, active compounds read low 1 | S. cerevisiae deletion strains, locus YOR001W, strain rrp6, active compounds read low 0.976 | S. cerevisiae deletion strains, locus YOR061W, strain CKA2, active compounds read low 0.991 | S. cerevisiae deletion strains, locus YOR069W, strain VPS5, active compounds read low 1.01 | S. cerevisiae deletion strains, locus YOR070C, strain gyp1, active compounds read low 1.02 | S. cerevisiae deletion strains, locus YOR080W, strain dia2, active compounds read low 0.993 | S. cerevisiae deletion strains, locus YOR083W, strain WHI5, active compounds read low 0.997 | S. cerevisiae deletion strains, locus YOR106W, strain vam3, active compounds read low 1.02 | S. cerevisiae deletion strains, locus YOR136W, strain idh2, active compounds read low 1.01 | S. cerevisiae deletion strains, locus YOR144C, strain elg1, active compounds read low 0.996 | S. cerevisiae deletion strains, locus YOR184W, strain ser1, active compounds read low 0.98 | S. cerevisiae deletion strains, locus YOR231W, strain MKK1, active compounds read low 0.964 | S. cerevisiae deletion strains, locus YOR265W, strain rbl2, active compounds read low 0.995 | S. cerevisiae deletion strains, locus YOR270C, strain vph1, active compounds read low 1.01 | S. cerevisiae deletion strains, locus YOR290C, strain snf2, active compounds read low 0.952 | S. cerevisiae deletion strains, locus YOR316C, strain cot1, active compounds read low 1.02 | S. cerevisiae deletion strains, locus YPL051W, strain arl3, active compounds read low 1 | S. cerevisiae deletion strains, locus YPL078C, strain atp4, active compounds read low 1 | S. cerevisiae deletion strains, locus YPL106C, strain sse1, active compounds read low 1 | S. cerevisiae deletion strains, locus YPL240C, strain hsp82, active compounds read low 1 | S. cerevisiae deletion strains, locus YPL256C, strain CLN2, active compounds read low 0.962 | S. cerevisiae deletion strains, locus YPR119W, strain clb2, active compounds read low 1 | S. cerevisiae deletion strains, locus YPR141C, strain kar3, active compounds read low 1 | S. cerevisiae deletion strains, locus YPR163C, strain tif3, active compounds read low 1 | S. cerevisiae deletion strains, locus YPR167C, strain met16, active compounds read low 1 | S. cerevisiae deletion strains, strain wtn01, active compounds read low 0.997 | S. cerevisiae strains, strain wild type, active compounds read low 0.999
